# In article PMC7862700, “An all-to-all approach to the identification of sequence-specific readers for epigenetic DNA modifications on cytosine”:
# Columns and labels:
# Assay in all cases: DAPPL (digital affinity profiling via proximity ligation, sequencing); 10 mM Tris-HCl pH 7.5, 50 mM NaCl, 1 mM DTT, 4% glycerol, room temperature, 30 min; GST-TFs on glutathione beads, 16-mer random dsDNA library, 0.1% formaldehyde crosslink after washing; high values mean tight binding
# Conditions in all cases: protein: recombinant; tags: N-terminal GST; dsDNA, one strand shown
# FLI1 = target: T1, FLI1 (Homo sapiens, UniProt Q01543 1-452)
# T1 sequence: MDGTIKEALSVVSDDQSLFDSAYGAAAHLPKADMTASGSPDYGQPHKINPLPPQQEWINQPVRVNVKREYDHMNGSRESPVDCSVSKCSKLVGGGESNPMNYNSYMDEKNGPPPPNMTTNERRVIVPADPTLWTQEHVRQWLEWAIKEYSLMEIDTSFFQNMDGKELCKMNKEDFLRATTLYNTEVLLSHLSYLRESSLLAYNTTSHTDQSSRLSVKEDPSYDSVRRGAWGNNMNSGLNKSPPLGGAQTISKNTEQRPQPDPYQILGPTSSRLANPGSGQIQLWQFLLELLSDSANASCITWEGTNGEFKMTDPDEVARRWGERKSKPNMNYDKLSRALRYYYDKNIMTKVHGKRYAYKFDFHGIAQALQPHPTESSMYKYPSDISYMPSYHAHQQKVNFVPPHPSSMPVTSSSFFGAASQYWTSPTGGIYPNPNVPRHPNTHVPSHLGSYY
# How it was run: (§1)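 Human transcription factors carrying a GST fusion were produced in yeast, bound to glutathione beads, tagged with DNA barcodes and pooled together with a tag-only sample. Each pool was held with 200 nmole of a random double-stranded 16-mer DNA library in Tris/NaCl/DTT/glycerol buffer for 30 min at room temperature, then washed, crosslinked in 0.1% formaldehyde, proximity-ligated with BsaI/T4 ligase (1 h, 37 °C), PCR-amplified and sequenced on an Illumina NextSeq500. Binding signal is the read frequency of each hexamer for a given factor divided by its frequency in the tag-only sample.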
# ELK1 = target: T2, ELK1 (Homo sapiens, UniProt P19419 1-428)
# T2 sequence: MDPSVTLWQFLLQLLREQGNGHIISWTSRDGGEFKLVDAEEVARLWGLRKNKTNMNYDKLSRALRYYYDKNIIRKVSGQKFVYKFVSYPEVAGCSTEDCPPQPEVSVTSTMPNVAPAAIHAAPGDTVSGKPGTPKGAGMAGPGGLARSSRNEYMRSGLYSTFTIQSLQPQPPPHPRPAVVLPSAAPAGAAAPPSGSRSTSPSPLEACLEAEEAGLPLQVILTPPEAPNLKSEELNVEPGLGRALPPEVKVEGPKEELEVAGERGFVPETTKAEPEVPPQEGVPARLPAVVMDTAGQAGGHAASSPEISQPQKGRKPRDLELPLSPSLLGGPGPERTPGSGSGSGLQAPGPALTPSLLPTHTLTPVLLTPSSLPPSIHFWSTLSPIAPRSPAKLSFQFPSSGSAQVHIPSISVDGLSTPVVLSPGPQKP
# How it was run: as §1
# GABPA = target: T3, GABPA (Homo sapiens, UniProt Q06546 1-454)
# T3 sequence: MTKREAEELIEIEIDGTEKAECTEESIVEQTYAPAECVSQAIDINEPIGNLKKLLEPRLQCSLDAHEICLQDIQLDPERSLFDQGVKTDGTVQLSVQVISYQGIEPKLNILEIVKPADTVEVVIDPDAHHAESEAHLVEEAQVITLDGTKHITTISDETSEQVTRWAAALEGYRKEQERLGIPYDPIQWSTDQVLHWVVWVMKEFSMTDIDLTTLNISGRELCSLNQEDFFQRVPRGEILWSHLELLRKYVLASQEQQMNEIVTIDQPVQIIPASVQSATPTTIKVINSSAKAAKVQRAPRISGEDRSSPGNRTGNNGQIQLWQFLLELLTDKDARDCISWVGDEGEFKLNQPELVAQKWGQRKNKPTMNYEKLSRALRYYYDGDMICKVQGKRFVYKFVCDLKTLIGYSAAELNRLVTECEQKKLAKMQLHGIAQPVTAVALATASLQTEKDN
# How it was run: as §1
# ERG = target: T4, ERG (Homo sapiens, UniProt P11308 1-479)
# T4 sequence: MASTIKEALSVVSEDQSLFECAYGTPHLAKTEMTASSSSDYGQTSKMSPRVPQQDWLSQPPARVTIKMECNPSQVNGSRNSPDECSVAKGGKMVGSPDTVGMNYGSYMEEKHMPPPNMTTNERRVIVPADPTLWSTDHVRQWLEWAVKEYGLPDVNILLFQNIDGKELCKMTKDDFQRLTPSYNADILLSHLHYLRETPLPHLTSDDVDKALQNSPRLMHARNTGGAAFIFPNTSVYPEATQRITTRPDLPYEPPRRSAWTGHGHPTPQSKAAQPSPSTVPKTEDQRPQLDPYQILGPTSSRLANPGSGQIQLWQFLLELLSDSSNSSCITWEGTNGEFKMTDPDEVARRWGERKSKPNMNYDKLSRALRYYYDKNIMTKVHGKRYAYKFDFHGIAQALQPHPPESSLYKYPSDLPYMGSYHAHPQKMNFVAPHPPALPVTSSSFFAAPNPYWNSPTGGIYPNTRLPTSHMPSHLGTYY
# How it was run: as §1
# ELF1 = ELF1 (Homo sapiens, UniProt P32519 1-619)
# Sequence of ELF1 (P32519 whole entry): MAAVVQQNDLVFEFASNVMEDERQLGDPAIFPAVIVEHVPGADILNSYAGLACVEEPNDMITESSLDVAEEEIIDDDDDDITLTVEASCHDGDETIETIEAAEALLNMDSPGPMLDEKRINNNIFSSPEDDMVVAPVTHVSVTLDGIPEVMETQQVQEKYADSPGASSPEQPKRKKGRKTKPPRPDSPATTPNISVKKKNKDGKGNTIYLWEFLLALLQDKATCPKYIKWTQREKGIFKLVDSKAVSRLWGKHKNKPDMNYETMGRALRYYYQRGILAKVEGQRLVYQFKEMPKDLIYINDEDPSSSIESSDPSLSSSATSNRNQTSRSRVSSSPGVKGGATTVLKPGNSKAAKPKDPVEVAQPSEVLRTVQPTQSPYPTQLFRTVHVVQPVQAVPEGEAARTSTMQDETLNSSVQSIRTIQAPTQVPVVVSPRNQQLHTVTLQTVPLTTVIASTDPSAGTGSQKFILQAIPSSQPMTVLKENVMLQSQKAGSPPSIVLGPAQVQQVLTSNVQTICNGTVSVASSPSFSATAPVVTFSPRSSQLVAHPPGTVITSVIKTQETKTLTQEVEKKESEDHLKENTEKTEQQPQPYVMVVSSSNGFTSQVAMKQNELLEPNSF
# How it was run: as §1
# EHF = target: T5, EHF (Homo sapiens, UniProt Q9NZC4 1-300)
# T5 sequence: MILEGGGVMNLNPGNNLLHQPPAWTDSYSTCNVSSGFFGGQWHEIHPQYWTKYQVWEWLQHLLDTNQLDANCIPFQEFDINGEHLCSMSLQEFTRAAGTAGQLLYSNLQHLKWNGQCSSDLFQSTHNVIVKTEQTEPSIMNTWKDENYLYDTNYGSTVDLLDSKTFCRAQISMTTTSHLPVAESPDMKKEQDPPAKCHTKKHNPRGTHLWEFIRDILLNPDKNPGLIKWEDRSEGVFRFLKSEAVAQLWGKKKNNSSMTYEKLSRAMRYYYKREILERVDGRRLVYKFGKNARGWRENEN
# How it was run: as §1
# SPI1 = SPI1 (Homo sapiens, UniProt P17947 1-270)
# How it was run: as §1
# SPIB = SPIB (Homo sapiens, UniProt Q01892 1-262)
# Sequence of SPIB (Q01892 whole entry): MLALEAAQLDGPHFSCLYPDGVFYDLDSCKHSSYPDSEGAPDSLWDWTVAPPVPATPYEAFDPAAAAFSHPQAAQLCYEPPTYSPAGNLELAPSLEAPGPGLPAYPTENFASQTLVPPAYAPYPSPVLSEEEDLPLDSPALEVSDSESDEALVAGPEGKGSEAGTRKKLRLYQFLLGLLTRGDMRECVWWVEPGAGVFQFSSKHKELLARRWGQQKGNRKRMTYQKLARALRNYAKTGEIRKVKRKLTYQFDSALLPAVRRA
# How it was run: as §1
# ELK3 = target: T6, ELK3 (Homo sapiens, UniProt P41970 1-407)
# T6 sequence: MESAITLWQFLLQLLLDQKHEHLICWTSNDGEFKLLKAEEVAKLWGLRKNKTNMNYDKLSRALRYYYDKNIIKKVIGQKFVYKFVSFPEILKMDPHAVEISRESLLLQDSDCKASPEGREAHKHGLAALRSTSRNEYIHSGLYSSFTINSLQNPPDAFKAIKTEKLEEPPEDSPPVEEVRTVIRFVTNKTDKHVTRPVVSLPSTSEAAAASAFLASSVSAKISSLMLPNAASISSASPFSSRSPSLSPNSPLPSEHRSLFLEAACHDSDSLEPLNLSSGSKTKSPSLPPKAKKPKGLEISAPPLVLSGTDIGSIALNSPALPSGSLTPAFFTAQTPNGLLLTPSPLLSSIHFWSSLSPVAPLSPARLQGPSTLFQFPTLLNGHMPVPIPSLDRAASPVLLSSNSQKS
# How it was run: as §1
sequence,measurement,setting,value
CCGCAT,binding signal,FLI1,"1.61 fold enrichment (6-mer frequency, TF over GST control)"
same,binding signal,ELK1,"1.59 fold enrichment (6-mer frequency, TF over GST control)"
same,binding signal,GABPA,"1.54 fold enrichment (6-mer frequency, TF over GST control)"
same,binding signal,ERG,"1.52 fold enrichment (6-mer frequency, TF over GST control)"
same,binding signal,ELF1,"1.58 fold enrichment (6-mer frequency, TF over GST control)"
same,binding signal,EHF,"1.61 fold enrichment (6-mer frequency, TF over GST control)"
same,binding signal,SPI1,"1.99 fold enrichment (6-mer frequency, TF over GST control)"
same,binding signal,SPIB,"1.55 fold enrichment (6-mer frequency, TF over GST control)"
same,binding signal,ELK3,"1.6 fold enrichment (6-mer frequency, TF over GST control)"
